This is an account of results in PubChem BioAssay (NCATS).

Inconclusive results are not listed. Activity calls are given as the source filed them. The call rests on the fitted dose curve; in most records, active means well fitted curve in the direction sought with a large enough effect; inconclusive means small, poorly fitted or top-dose-only effect, or another doubt; inactive means no such curve, though single readings can be large; an effect the other way counts as inactive or inconclusive. Square brackets hold non-standard residues; d marks the D form. Peptide text beside a SMILES is read from it. ξ: configuration not given here. ξL = CC(C)CC(N)C(=O)O
Further: 0% is about no effect.

A short description of the first assay: qHTS for Hypoxia signaling pathway (HIF-1) agonists against the NCATS CANVASS Library (AID 1347375). As to conditions: HRE-bla ME-180 cells, HIF-1 beta-lactamase reporter, 17 h; series mostly up to 38.3 µM; activation: at the top concentration. Put shortly:
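Cells plated and rested 5 h, compounds pinned in DMSO across 11 concentrations, incubated 17 h at 37C, loaded with CCF4-AM for 2 h, fluorescence read at 460 and 530 nm, then CellTiter-Glo luminescence measured for viability and normalization.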
As for `CC1=C(C)C(=O)OC(C(C)C2(O)CCC3C4C5OC5C5(O)CC=CC(=O)C5(C)C4CCC32C)C1` (stereo not given), the “activation” value was 0.999% (inactive). The same measure, in the same setting: the figure for `C[C@H](CCC(O)C(C)(O)CO)[C@@]1(O)CC[C@@]2(C)C3=C(CC[C@@]21C)[C@@]1(C)CCC(OC(=O)CCC(=O)O)C(C)(C)[C@@H]1CC3` (stereo not given in full) is -1.14% (inactive); for `COc1cc(C2C3=C(Cc4cc5c(cc42)OCO5)C(=O)OC3)cc(OC)c1OC` (stereo not given) it is 1.83% (inactive).

For the molecule `CO[C@@H]1[C@H](O)[C@@H](C)O[C@@H](OC[C@@H]2C(C)OC(=O)/C=C/[C@H](C)C(O[C@@H]3O[C@H](C)CC4(OC(=O)O[C@@H]4C)C3O)[C@@H](C)CC(C)C(=O)/C=C/[C@H]3OC23)[C@@H]1OC` (stereo not given in full), the “activation” value is -4.16% (inactive). In the case of `C=C[C@@](C)(O)CC[C@@H]1[C@@]2(C)CCCC(C)(C)[C@@H]2CC[C@@]1(C)O`, the “activation” value is 1% (inactive). As to `COc1ccc([C@@H]2c3cc4c(cc3C(=O)[C@H](C)C2C)OCO4)cc1OC` (stereo not given in full), the “activation” value was 6.78% (inactive). On the same count and under the same terms, the figure for `C/C(=C\[C@H](C)C(=O)C[C@H](O)CC1CC(=O)NC(=O)C1)[C@@H]1OC(=O)CCCC/C=C/[C@@H](O)C[C@@H]1C` is 0.711% (inactive); for `CC1=C[C@H]2[C@H]3C(=O)C(c4ccc(O)cc4)=C[C@@]3(c3ccc(O)cc3)[C@@H]1C(=O)[C@]2(C)O` it is 2.11% (inactive).

Consider `C/C(=C\[C@H](C)C(=O)/C=C/CC1CC(=O)NC(=O)C1)[C@@H]1OC(=O)CCCC/C=C/[C@H](O)[C@@H](O)[C@@H]1C`, for which the “activation” value is -0.573% (inactive).

Regarding `COc1ccc([C@@H]2c3cc4c(cc3C[C@H](C)C2C)OCO4)cc1OC` (stereo not given in full), the “activation” value is 4.83% (inactive). As for `C[C@H]1CCC2(OC1)O[C@H]1C[C@H]3[C@@H]4CC(=O)[C@]5(O)C[C@H](O)CC[C@@]5(C)[C@H]4CC[C@@]3(C)[C@H]1[C@H]2C` (stereo not given in full), the “activation” value is -1.21% (inactive). The same measure, in the same setting: the figure for `C/C1=C/[C@@H](C)[C@H](O)C/C=C/CC/C=C/C(=O)O[C@@H]1[C@H](C)C(=O)CCCC1CC(=O)NC(=O)C1` is 2.2% (inactive).

Another assay is described as follows: 10-beta competent E. coli microbial cell viability qHTS against the NCATS CANVASS Library (AID 1347376). As to conditions: E. coli 10-beta viability, BacTiter-Glo ATP luminescence, overnight; series mostly up to 46.1 µM; activity change, negative = cytotoxic: at the top concentration. Put shortly: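 Bacterial suspension diluted to 0.2 OD was dosed with compounds, 11-point series, then held overnight at 37C. BacTiter-Glo reagent was added, and after 20 min at room temperature ATP-dependent luminescence was measured.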
On to `O[C@H]1C=C2[C@H]3CN(Cc4cc5c(cc43)OCO5)[C@H]2C[C@@H]1O`, for which the “activity change, negative = cytotoxic” value was -5.82% (inactive).

In the case of `CC[C@@H](c1cc(OC)c(OC)cc1OC)[C@H](C)[C@@H](/C(C)=C/c1cc(OC)c(OC)cc1OC)c1cc(OC)c(OC)cc1OC`, the molecule was classed as inactive. In the case of `C/C=C/c1cc2c(c(=O)o1)C(=O)[C@@H](O)[C@H](C)O2`, the “activity change, negative = cytotoxic” value was 10.4% (inactive). The same measure, in the same setting: the figure for `CC[C@@H](C)[C@H]1NC(=O)C(CC(C)C)NC(=O)[C@@H](CC(C)C)NC(=O)[C@H](Cc2c[nH]c3ccccc23)NC(=O)CNC(=O)[C@@H](CC(N)=O)NC1=O` (stereo partly drawn) (cyclo(GW[dL][ξL][dI][dN])) is -5.83% (inactive); for `CN1CCc2cc3c(c4c2C1(C)C(=O)c1cc(O)ccc1-4)OCO3` (stereo not given) it is -7.1% (inactive). Still for that read-out and setting: the figure for `COc1cc2c(cc1OC)[C@@H](c1ccc3c(c1)OCO3)C(C)[C@@H](C)C2=O` (stereo not given in full) is -10.3% (inactive). On the same count and under the same terms, the figure for `CC(C)[C@@H]1CC(=O)c2coc3c2[C@H]1C[C@@H](C)C3=O` is -10.3% (inactive). Regarding `COc1cc2oc3ccccc3c(=O)c2cc1OC`, the “activity change, negative = cytotoxic” value was 0.669% [at 91.4 µM] (inactive). Still for that read-out and setting: the figure for `COC(=O)[C@@]1(C)CCC[C@]2(C)c3cc(OC)ccc3CC[C@@H]12` is 14% (inactive); for `COc1cc2ccc(=O)oc2c(O)c1O[C@@H]1O[C@H](CO)[C@@H](O)[C@H](O)[C@H]1O` it is 1.9% [at 27.5 µM] (inactive). With `CC[C@H]1[C@@H](C)[C@@H](c2cc(OC)c(OC)cc2OC)[C@H](C)[C@@H](c2cc(OC)c(OC)cc2OC)[C@@]12C=C(OC)C(=O)C=C2OC`, the “activity change, negative = cytotoxic” value was -10.3% (inactive). For the molecule `O=C1CCC(=O)N(O)CCCCCNC(=O)CCC(=O)N(O)CCCCCNC(=O)CCC(=O)N(O)CCCCCN1`, the “activity change, negative = cytotoxic” value is -4.66% (inactive). Still for that read-out and setting: the figure for `C=C1C[C@H]2O[C@@H]3[C@@H]4[C@H](CC[C@@](C)(O)[C@@H]42)[C@H](C)COC3(C)[C@@H](OC(=O)CCCCCCC)C[C@H]1O` (stereo not given in full) is 3.16% (inactive); for `CC1=C(C)C(=O)OC(C(C)C2(O)CCC3C4C5OC5C5(O)CC=CC(=O)C5(C)C4CCC32C)C1` (stereo not given) it is -7.05% (inactive). Regarding `C[C@H](CCC(O)C(C)(O)CO)[C@@]1(O)CC[C@@]2(C)C3=C(CC[C@@]21C)[C@@]1(C)CCC(OC(=O)CCC(=O)O)C(C)(C)[C@@H]1CC3` (stereo not given in full), the “activity change, negative = cytotoxic” value is 12.2% (inactive). The same measure, in the same setting: the figure for `COc1cc(C2C3=C(Cc4cc5c(cc42)OCO5)C(=O)OC3)cc(OC)c1OC` (stereo not given) is 13.2% (inactive); for `CO[C@@H]1[C@H](O)[C@@H](C)O[C@@H](OC[C@@H]2C(C)OC(=O)/C=C/[C@H](C)C(O[C@@H]3O[C@H](C)CC4(OC(=O)O[C@@H]4C)C3O)[C@@H](C)CC(C)C(=O)/C=C/[C@H]3OC23)[C@@H]1OC` (stereo not given in full) it is -0.749% (inactive); for `C=C[C@@](C)(O)CC[C@@H]1[C@@]2(C)CCCC(C)(C)[C@@H]2CC[C@@]1(C)O` it is -14.7% (inactive).

With `COc1ccc([C@@H]2c3cc4c(cc3C(=O)[C@H](C)C2C)OCO4)cc1OC` (stereo not given in full), the “activity change, negative = cytotoxic” value was -2.78% (inactive). With `C/C(=C\[C@H](C)C(=O)C[C@H](O)CC1CC(=O)NC(=O)C1)[C@@H]1OC(=O)CCCC/C=C/[C@@H](O)C[C@@H]1C`, the “activity change, negative = cytotoxic” value was -4.61% (inactive). Still for that read-out and setting: the figure for `CC1=C[C@H]2[C@H]3C(=O)C(c4ccc(O)cc4)=C[C@@]3(c3ccc(O)cc3)[C@@H]1C(=O)[C@]2(C)O` is -0.851% (inactive); for `C=C1C(=O)O[C@H]2[C@H]1CCC(C)=C1CC[C@@](C)(O)[C@@H]12` it is 8% (inactive). Still for that read-out and setting: the figure for `C/C(=C\[C@H](C)C(=O)/C=C/CC1CC(=O)NC(=O)C1)[C@@H]1OC(=O)CCCC/C=C/[C@H](O)[C@@H](O)[C@@H]1C` is -2.71% (inactive); for `C[C@H](c1cnc(N)[nH]1)c1ccc(O)c2[nH]cc(-c3cnc(-c4c[nH]c5ccccc45)c(=O)[nH]3)c12` it is 15.7% (inactive). Consider `COc1ccc([C@@H]2c3cc4c(cc3C[C@H](C)C2C)OCO4)cc1OC` (stereo not given in full), for which the “activity change, negative = cytotoxic” value was 10.6% (inactive).

As to `C[C@H]1CCC2(OC1)O[C@H]1C[C@H]3[C@@H]4CC(=O)[C@]5(O)C[C@H](O)CC[C@@]5(C)[C@H]4CC[C@@]3(C)[C@H]1[C@H]2C` (stereo not given in full), the “activity change, negative = cytotoxic” value was -13.1% (inactive). For `C/C1=C/[C@@H](C)[C@H](O)C/C=C/CC/C=C/C(=O)O[C@@H]1[C@H](C)C(=O)CCCC1CC(=O)NC(=O)C1`, the “activity change, negative = cytotoxic” value was -12.2% (inactive). With `C=C1C[C@H]2O[C@@H]3[C@@H]4[C@H](CC[C@@](C)(O)[C@@H]42)[C@H](C)COC3(C)[C@@H](OC(=O)CCCCCCC)CC1=O` (stereo not given in full), the “activity change, negative = cytotoxic” value is -6.22% (inactive).
